# ± gives the standard deviation of the averaged measurements.
# Key:
# [1] = system: (+)-isopinocamphone A-neuron OSN class; assay: net action potential response of A-neuron (blank-subtracted) (spikes/s (Hz)); higher = stronger excitation; details: 10 µg on filter paper; neuron: A neuron (large spike amplitude)
# How it was run: (§1)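 A humidified, charcoal-filtered airstream of 1.8 L/min passed over one fixed antenna of a live lab-reared adult Ips typographus during single sensillum recording with tungsten electrodes. Stimuli were 0.5 s pulses at 0.3 L/min from a pipette holding filter paper with 10 μg of compound in paraffin oil. Firing of the large-amplitude A-neuron or small-amplitude B-neuron was taken as a spike rate after pre-stimulus subtraction in AutoSpike, conversion to spikes/s, blank subtraction and averaging across sensilla. The windows were 0.5 s long, with 1–4 sensilla.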
# [2] = system: (+)-trans-4-thujanol A-neuron OSN class; assay: as above; details: 10 µg on filter paper; neuron: A neuron (large spike amplitude)
# How it was run: as §1
# [3] = system: (5S,7S)-trans-conophthorin A-neuron OSN class; assay: as above; details: 10 µg on filter paper; neuron: A neuron (large spike amplitude)
# How it was run: as §1
# [4] = system: myrcene A-neuron OSN class; assay: as above; details: 10 µg on filter paper; neuron: A neuron (large spike amplitude)
# How it was run: as §1
# [5] = system: p-cymene A-neuron OSN class; assay: as above; details: 10 µg on filter paper; neuron: A neuron (large spike amplitude)
# How it was run: as §1
# [6] = system: lanierone-responsive B-neuron OSN class (ItypOR36); assay: net action potential response of lanierone B-neuron (blank-subtracted) (spikes/s (Hz)); higher = stronger excitation; details: 10 µg on filter paper, neuron: B neuron (small spike amplitude)
# How it was run: as §1
# [7] = system: ipsdienol A-neuron OSN class; assay: net action potential response of A-neuron (blank-subtracted) (spikes/s (Hz)); higher = stronger excitation; details: 10 µg on filter paper; neuron: A neuron (large spike amplitude)
# How it was run: as §1
# [8] = co-localized A-neuron class: (4S)-cis-verbenol
# [9] = co-localized A-neuron class: (5S,7S)-trans-conophthorin
# [10] = co-localized A-neuron class: (+)-isopinocamphone
# [11] = co-localized A-neuron class: (+)-trans-4-thujanol
# [12] = co-localized A-neuron class: ipsdienol
# [13] = co-localized A-neuron class: myrcene
# [14] = co-localized A-neuron class: p-cymene
SMILES,net action potential response [1],net action potential response [2],net action potential response [3],net action potential response [4],net action potential response [5],"net action potential response [6, 8]","net action potential response [6, 9]","net action potential response [6, 10]","net action potential response [6, 11]","net action potential response [6, 12]","net action potential response [6, 13]","net action potential response [6, 14]",net action potential response [7]
C=C(C)[C@@H]1CC=C(C)CC1 [(-)-Limonene],-0.667 ± 4.2,2 ± 1.6,0 ± 2,6,26.7 ± 13,-1.33 ± 5.8,-2.67 ± 3.1,-0.667 ± 2.3,2.5 ± 5.3,1.33 ± 4.6,-8,-1.33 ± 4.2,–
C[C@]12CCC[C@](C)(OC1)O2 (racemic) [(±)-Frontalin],2 ± 5.3,1 ± 3.5,96 ± 57,-8,1.33 ± 1.1,-1.33 ± 8.1,-2 ± 2,0 ± 7.2,0.5 ± 4.1,0 ± 4,0,-4 ± 4,–
CC(=O)CC/C=C(\C)CCC=C(C)C [Geranylacetone],2 ± 2,1 ± 4.8,4.67 ± 7,-2,3 ± 4.2,-2 ± 2,-2 ± 2,-1.33 ± 4.2,0 ± 4.3,-3.33 ± 5.8,-2,0 ± 2.8,2.67 ± 4.6
CC(=O)OCc1ccccc1 [Benzyl acetate],4 ± 3.5,0 ± 2.8,1.33 ± 4.2,-4,0 ± 4,2.67 ± 6.4,2 ± 5.3,3.33 ± 6.1,-0.5 ± 1.9,-6.67 ± 3.1,0,0.667 ± 4.2,–
CC1(C)C2CC=C(CO)C1C2 (racemic) [(±)-Myrtenol],1.33 ± 5,1.5 ± 2.5,-1 ± 3.5,2,1.33 ± 3.1,-0.667 ± 3.1,2.5 ± 6,-1.33 ± 3.1,0 ± 2.3,-2 ± 14,-6,0 ± 2,–
"COc1ccc(C)cc1OC [3,4-Dimethoxytoluene]",0.667 ± 3.1,1.5 ± 3.8,2.67 ± 6.4,4,1.33 ± 1.1,5.33 ± 11,0 ± 7.2,1.33 ± 2.3,-1.5 ± 3.4,2 ± 6,2,-2 ± 6.9,–
CCC/C=C/CO,-1.33 ± 4.2,0 ± 1.6,-0.667 ± 6.4,-2,1.33 ± 1.1,0.667 ± 6.4,4.67 ± 3.1,-0.667 ± 6.1,4 ± 2.8,2 ± 5.3,2,2 ± 2.8,-1.33 ± 1.1
CC(=O)c1ccccc1 [Acetophenone],2.67 ± 4.2,2 ± 2.8,2 ± 2,-2,4.67 ± 7.6,0 ± 5.3,-3.33 ± 4.2,-0.667 ± 2.3,1.5 ± 1,-4.67 ± 3.1,4,1.33 ± 10,-4 ± 5.3
CC(=O)OCCC(C)C [3-Methylbutyl acetate],4.67 ± 4.2,3.33 ± 3.1,-2.67 ± 4.6,10,6.67 ± 5,-8 ± 5.3,1.33 ± 2.3,3.33 ± 3.1,0 ± 5.3,2,-6,-2 ± 3.5,0 ± 6.9
CCc1ccc(O)c(OC)c1 [4-Ethylguaiacol],-1.33 ± 2.3,1 ± 1.1,3.33 ± 4.2,4,0.667 ± 2.3,1.33 ± 3.1,0.667 ± 2.3,5.33 ± 1.1,4 ± 5.4,-2 ± 5.3,-8,0.667 ± 3.1,–
CC1=CC(=O)[C@@H]2C[C@H]1C2(C)C [(-)-Verbenone],0.667 ± 1.1,1 ± 4.8,-5 ± 4.8,-6,-0.667 ± 3.1,1.33 ± 6.4,-0.667 ± 1.1,-4.67 ± 6.1,4 ± 6.7,2 ± 4,6,2 ± 2,–

# From the supplement of paper PMC11577813, “Eurasian spruce bark beetle detects lanierone using a highly expressed specialist odorant receptor, present in several functional sensillum types” (BMC Biology, 2024)
